Assay results reported in the supplement of paper PMC10849652.
Targets with a hit are over-represented here; the source holds about 8,800 in all. About 0.5% of all pairs of compound and target were hits.

Tests used:
Test in all cases: log2 fold change, soluble protein after heating vs DMSO (PISA); higher = thermal stabilisation; K562 lysate, 10 uM; active = over 0.2 and 3.5 SD of the protein, either way, in both replicates (recomputed)
nilotinib = compound: Cc1cn(-c2cc(NC(=O)c3ccc(C)c(Nc4nccc(-c5cccnc5)n4)c3)cc(C(F)(F)F)c2)cn1 [nilotinib]
Summary of the method: (§1)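 K562 pellets were dounce-homogenised in PBS pH 7.4 containing 1 mM MgCl2, and the crude extract, at 1 mg/mL protein, was exposed to 10 μM compound for 30 min. Aliquots were heated for 3 min across 48°C-58°C, pooled, brought to 0.5% NP-40 at 4°C and spun at 21,000xg for 90 min, with the supernatant taken as soluble protein. TMTpro 16plex LC-MS/MS with equalised channel sums quantified that protein. Values are log-two fold changes in thermal stability relative to solvent controls, taken from duplicates.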

[1] = compound: Cc1nc(Nc2n[nH]c3c2CN(C(=O)N[C@H](CN(C)C)c2ccccc2)C3(C)C)c2sccc2n1
Summary of the method: as §1

dasatinib = compound: Cc1nc(Nc2ncc(C(=O)Nc3c(C)cccc3Cl)s2)cc(N2CCN(CCO)CC2)n1 [dasatinib]
Summary of the method: as §1

[2] = compound: Cc1ncc(-c2ccnc(Nc3ccc(S(C)(=O)=O)cc3)n2)n1C(C)C
Summary of the method: as §1

[3] = compound: Cn1cc(-c2ccc3c(c2)CCN3C(=O)Cc2cccc(C(F)(F)F)c2)c2c(N)ncnc21
Summary of the method: as §1

quisinostat = compound: Cn1cc(CNCC2CCN(c3ncc(C(=O)NO)cn3)CC2)c2ccccc21 [quisinostat]
Summary of the method: as §1

tipifarnib = compound: Cn1cncc1[C@@](N)(c1ccc(Cl)cc1)c1ccc2c(c1)c(-c1cccc(Cl)c1)cc(=O)n2C [tipifarnib]
Summary of the method: as §1

[4] = compound: NC(=O)Nc1cc(-c2cccc(F)c2)sc1C(=O)N[C@H]1CCCNC1
Summary of the method: as §1

[5] = compound: NC(=O)c1cnc(N[C@@H]2CCCC[C@@H]2N)nc1Nc1cccc(-n2nccn2)c1
Summary of the method: as §1

[6] = compound: NC1(c2ccc(-c3nc4ccn5c(=O)[nH]nc5c4cc3-c3ccccc3)cc2)CCC1
Summary of the method: as §1

Measured: log2 fold change

FAU (UniProt E9PR30)
inactive: nilotinib 0.006 | [1] 0.001 | dasatinib -0.018 | [2] 0.005 | [3] 0.052 | quisinostat 0.002 | tipifarnib 0.046 | [4] -0.055 | [5] 0 | [6] -0.058

FAM120B (UniProt Q96EK7)
Chain of UniProt Q96EK7 (Q96EK7 whole entry, looked up): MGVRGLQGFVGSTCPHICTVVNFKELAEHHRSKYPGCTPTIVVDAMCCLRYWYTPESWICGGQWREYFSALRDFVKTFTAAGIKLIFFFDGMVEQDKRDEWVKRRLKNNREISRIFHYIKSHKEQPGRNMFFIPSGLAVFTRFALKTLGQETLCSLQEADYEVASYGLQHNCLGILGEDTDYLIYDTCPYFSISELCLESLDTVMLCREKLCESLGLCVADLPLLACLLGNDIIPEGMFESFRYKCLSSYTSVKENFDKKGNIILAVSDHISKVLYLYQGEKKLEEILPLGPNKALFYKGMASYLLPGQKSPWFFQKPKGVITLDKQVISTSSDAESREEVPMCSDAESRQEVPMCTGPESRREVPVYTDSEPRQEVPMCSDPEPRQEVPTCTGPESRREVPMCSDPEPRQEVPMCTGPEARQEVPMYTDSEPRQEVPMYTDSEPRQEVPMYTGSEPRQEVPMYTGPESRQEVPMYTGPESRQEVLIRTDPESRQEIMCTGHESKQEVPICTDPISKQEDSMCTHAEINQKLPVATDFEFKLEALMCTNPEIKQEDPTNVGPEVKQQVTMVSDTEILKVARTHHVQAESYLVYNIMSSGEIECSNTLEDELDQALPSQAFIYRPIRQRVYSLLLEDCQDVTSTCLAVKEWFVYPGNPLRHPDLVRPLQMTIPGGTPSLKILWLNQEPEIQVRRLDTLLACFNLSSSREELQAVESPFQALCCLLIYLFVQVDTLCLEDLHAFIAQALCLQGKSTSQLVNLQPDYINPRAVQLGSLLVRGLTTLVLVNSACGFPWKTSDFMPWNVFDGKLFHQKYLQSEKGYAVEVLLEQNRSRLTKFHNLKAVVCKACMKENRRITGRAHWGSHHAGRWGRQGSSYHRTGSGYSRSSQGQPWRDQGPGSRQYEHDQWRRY
inactive: nilotinib -0.067 | [1] -0.017 | dasatinib -0.033 | [2] -0.008 | [3] 0.017 | quisinostat -0.062 | tipifarnib 0.05 | [4] 0.015 | [5] -0.029 | [6] -0.048

EIF3I (UniProt Q13347)
Chain of UniProt Q13347 (Q13347 whole entry, looked up): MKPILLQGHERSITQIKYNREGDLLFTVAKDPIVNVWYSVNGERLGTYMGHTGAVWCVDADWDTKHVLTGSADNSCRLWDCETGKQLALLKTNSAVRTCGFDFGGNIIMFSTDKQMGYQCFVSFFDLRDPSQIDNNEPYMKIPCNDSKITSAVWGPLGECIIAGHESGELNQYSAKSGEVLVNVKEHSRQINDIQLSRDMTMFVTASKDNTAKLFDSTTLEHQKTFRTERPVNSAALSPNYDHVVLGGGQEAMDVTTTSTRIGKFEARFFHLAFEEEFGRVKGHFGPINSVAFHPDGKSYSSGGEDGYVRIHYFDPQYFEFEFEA
inactive: nilotinib 0.022 | [1] -0.004 | dasatinib -0.018 | [2] 0.013 | [3] 0.044 | quisinostat -0.009 | tipifarnib 0.018 | [4] 0.036 | [5] 0 | [6] -0.013

EIF2AK2 (UniProt P19525)
inactive: nilotinib -0.014 | [1] 0.043 | dasatinib 0.122 | [2] 0.01 | [3] 0.056 | quisinostat -0.087 | tipifarnib -0.032 | [4] 0.045 | [5] -0.013 | [6] -0.054

FECH isoform 2 (UniProt P22830)
Chain of UniProt P22830 (P22830 whole entry, looked up): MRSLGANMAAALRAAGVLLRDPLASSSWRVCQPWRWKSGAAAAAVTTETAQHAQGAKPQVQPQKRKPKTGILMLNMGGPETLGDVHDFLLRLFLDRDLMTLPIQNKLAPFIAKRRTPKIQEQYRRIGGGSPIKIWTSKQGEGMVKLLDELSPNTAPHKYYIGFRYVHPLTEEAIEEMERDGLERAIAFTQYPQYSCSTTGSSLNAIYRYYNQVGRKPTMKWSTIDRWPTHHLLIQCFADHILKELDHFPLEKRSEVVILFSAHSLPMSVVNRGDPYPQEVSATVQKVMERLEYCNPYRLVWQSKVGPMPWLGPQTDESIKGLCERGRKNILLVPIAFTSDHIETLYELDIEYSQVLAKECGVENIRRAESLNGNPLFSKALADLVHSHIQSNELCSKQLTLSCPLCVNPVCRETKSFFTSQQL
inactive: nilotinib 0.796 | [1] 0 | dasatinib 0.353 | [2] 0.364 | [3] 0.009 | quisinostat 0.333 | tipifarnib -0.007 | [4] -0.013 | [5] 0.139 | [6] 0.053

EAPP (UniProt Q56P03)
inactive: nilotinib 0.039 | [1] 0.018 | dasatinib 0.024 | [2] -0.095 | [3] -0.001 | quisinostat 0.017 | tipifarnib 0.002 | [4] 0.021 | [5] 0.038 | [6] -0.045

GEMIN4 (UniProt P57678)
inactive: nilotinib -0.001 | [1] -0.014 | dasatinib -0.047 | [2] -0.001 | [3] 0.101 | quisinostat -0.056 | tipifarnib 0.006 | [4] 0.077 | [5] -0.001 | [6] -0.097

EXOC2 (UniProt Q96KP1)
inactive: nilotinib 0.009 | [1] 0.018 | dasatinib -0.041 | [2] -0.009 | [3] 0.022 | quisinostat -0.088 | tipifarnib -0.022 | [4] 0.062 | [5] -0.003 | [6] -0.029

EDARADD (UniProt Q8WWZ3)
inactive: nilotinib 0.076 | [1] -0.036 | dasatinib -0.004 | [2] 0.008 | [3] 0.023 | quisinostat 0.07 | tipifarnib 0.065 | [4] -0.05 | [5] -0.032 | [6] 0.019

EPB41 (UniProt P11171)
Chain of UniProt P11171 (P11171 whole entry, looked up): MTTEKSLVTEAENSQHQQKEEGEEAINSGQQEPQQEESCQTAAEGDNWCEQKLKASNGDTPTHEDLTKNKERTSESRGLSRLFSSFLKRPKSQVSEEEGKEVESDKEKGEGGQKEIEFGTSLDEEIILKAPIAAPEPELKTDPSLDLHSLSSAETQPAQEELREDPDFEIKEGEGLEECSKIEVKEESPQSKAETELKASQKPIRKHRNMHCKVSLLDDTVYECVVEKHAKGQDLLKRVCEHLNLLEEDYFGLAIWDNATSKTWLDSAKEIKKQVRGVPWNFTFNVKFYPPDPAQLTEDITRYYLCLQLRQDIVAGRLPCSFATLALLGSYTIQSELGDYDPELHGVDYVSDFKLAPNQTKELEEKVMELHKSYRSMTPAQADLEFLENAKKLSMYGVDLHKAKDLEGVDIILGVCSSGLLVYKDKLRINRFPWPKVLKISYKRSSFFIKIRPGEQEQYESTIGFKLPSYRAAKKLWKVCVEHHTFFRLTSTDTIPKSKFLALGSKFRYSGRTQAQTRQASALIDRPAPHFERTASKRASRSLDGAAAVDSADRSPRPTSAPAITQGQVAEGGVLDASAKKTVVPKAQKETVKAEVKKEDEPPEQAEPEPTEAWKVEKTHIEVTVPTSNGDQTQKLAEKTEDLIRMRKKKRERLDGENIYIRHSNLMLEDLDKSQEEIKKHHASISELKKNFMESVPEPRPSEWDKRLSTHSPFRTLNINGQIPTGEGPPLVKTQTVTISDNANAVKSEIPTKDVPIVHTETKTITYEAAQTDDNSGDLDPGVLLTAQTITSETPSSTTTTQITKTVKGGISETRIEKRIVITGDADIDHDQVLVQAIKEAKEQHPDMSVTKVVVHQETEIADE
inactive: nilotinib -0.01 | [1] 0.024 | dasatinib 0 | [2] -0.007 | [3] 0.031 | quisinostat 0.039 | tipifarnib 0.011 | [4] 0.003 | [5] 0.012 | [6] 0.003

EPRS (UniProt P07814)
inactive: nilotinib 0.005 | [1] -0.002 | dasatinib -0.039 | [2] -0.01 | [3] 0.039 | quisinostat 0 | tipifarnib 0.011 | [4] 0.039 | [5] 0.002 | [6] -0.026

DTYMK (UniProt P23919)
Chain of UniProt P23919 (P23919 whole entry, looked up): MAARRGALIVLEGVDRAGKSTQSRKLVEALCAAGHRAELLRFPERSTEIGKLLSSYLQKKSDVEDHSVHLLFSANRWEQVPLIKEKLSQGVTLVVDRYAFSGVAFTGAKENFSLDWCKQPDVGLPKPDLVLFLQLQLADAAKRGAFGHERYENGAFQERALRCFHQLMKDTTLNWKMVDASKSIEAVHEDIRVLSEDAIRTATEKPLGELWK
inactive: nilotinib -0.003 | [1] 0.002 | dasatinib -0.072 | [2] -0.007 | [3] -0.025 | quisinostat -0.009 | tipifarnib 0.017 | [4] 0.045 | [5] -0.024 | [6] -0.007

GALNT2 (UniProt Q10471)
inactive: nilotinib -0.02 | [1] -0.054 | dasatinib 0.003 | [2] 0.008 | [3] 0.008 | quisinostat 0.081 | tipifarnib -0.067 | [4] -0.004 | [5] -0.002 | [6] -0.031

GALK1 isoform 2 (UniProt P51570)
inactive: nilotinib 0.01 | [1] -0.018 | dasatinib -0.024 | [2] -0.014 | [3] 0.03 | quisinostat -0.051 | tipifarnib 0.002 | [4] 0.04 | [5] -0.033 | [6] -0.006

FBXO22 (UniProt Q8NEZ5)
Chain of UniProt Q8NEZ5 (Q8NEZ5 whole entry, looked up): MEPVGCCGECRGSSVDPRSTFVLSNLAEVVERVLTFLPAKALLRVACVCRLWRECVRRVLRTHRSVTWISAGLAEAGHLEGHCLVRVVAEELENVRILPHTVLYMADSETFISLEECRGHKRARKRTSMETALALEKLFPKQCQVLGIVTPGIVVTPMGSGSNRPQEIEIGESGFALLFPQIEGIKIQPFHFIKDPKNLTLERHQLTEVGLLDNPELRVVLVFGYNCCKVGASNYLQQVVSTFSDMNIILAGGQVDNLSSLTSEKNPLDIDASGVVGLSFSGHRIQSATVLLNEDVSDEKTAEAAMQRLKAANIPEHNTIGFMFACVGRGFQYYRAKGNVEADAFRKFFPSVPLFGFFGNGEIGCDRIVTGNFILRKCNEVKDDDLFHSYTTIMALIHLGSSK
inactive: nilotinib 0.005 | [1] 0.021 | dasatinib -0.028 | [2] -0.036 | [3] 0.025 | quisinostat -0.047 | tipifarnib 0.034 | [4] 0.012 | [5] -0.007 | [6] -0.016

FAM118A (UniProt Q9NWS6)
inactive: nilotinib -0.017 | [1] -0.03 | dasatinib -0.043 | [2] -0.003 | [3] -0.082 | quisinostat -0.103 | tipifarnib 0.016 | [4] 0.013 | [5] 0.003 | [6] -0.023

DTWD1 (UniProt Q8N5C7)
inactive: nilotinib 0.007 | [1] -0.039 | dasatinib -0.034 | [2] 0.01 | [3] -0.02 | quisinostat -0.067 | tipifarnib -0.007 | [4] 0.002 | [5] -0.008 | [6] 0.049

FHOD1 (UniProt Q9Y613)
Chain of UniProt Q9Y613 (Q9Y613 whole entry, looked up): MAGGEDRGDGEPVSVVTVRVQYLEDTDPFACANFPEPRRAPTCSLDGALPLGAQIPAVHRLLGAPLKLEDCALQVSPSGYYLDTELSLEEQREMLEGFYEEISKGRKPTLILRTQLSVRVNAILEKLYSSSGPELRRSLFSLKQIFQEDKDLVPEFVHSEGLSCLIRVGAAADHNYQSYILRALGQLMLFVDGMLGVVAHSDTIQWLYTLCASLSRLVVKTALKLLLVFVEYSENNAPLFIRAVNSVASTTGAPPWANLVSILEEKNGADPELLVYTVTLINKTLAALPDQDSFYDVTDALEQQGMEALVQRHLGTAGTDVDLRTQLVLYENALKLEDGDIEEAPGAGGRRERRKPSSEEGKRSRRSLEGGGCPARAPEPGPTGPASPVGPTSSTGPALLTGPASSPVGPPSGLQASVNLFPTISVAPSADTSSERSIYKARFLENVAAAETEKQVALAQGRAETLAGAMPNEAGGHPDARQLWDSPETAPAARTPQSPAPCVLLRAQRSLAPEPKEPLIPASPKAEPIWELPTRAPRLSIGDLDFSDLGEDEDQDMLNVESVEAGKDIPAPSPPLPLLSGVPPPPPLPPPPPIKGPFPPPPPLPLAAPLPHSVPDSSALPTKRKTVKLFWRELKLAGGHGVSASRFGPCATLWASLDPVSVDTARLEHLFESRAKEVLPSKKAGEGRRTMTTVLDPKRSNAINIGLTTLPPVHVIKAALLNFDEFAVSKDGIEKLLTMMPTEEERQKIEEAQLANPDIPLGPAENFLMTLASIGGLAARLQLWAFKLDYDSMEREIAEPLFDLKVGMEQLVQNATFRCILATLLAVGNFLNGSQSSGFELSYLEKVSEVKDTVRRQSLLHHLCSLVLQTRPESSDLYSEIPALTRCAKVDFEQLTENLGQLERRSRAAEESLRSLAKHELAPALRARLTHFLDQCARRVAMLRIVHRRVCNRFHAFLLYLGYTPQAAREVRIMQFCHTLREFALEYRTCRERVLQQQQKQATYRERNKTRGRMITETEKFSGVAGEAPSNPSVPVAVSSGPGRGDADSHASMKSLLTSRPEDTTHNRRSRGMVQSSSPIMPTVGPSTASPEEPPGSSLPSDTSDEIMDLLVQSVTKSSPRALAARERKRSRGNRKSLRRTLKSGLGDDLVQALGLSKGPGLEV
inactive: nilotinib 0.005 | [1] 0.017 | dasatinib -0.05 | [2] -0.007 | [3] 0.002 | quisinostat 0.017 | tipifarnib -0.017 | [4] 0.039 | [5] 0.014 | [6] 0.023

FKBP1A (UniProt P62942)
Chain of UniProt P62942 (P62942 whole entry, looked up): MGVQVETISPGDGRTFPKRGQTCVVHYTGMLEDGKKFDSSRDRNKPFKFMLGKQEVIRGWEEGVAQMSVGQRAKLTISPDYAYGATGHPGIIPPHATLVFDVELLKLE
inactive: nilotinib 0.023 | [1] 0.002 | dasatinib -0.005 | [2] 0.081 | [3] -0.103 | quisinostat 0.012 | tipifarnib 0.038 | [4] -0.005 | [5] 0.002 | [6] -0.039

EXOC6 (UniProt Q8TAG9)
inactive: nilotinib -0.002 | [1] 0.01 | dasatinib -0.063 | [2] 0.022 | [3] 0.064 | quisinostat -0.023 | tipifarnib -0.044 | [4] 0.068 | [5] 0.024 | [6] -0.064

EIF2B5 (UniProt Q13144)
inactive: nilotinib -0.004 | [1] 0.037 | dasatinib -0.015 | [2] 0.008 | [3] 0.01 | quisinostat -0.002 | tipifarnib -0.006 | [4] 0.038 | [5] -0.01 | [6] -0.011

ESYT2 (UniProt H7BXI1)
inactive: nilotinib 0.016 | [1] -0.017 | dasatinib -0.01 | [2] 0.037 | [3] 0.02 | quisinostat 0.027 | tipifarnib 0.009 | [4] -0.015 | [5] -0.031 | [6] -0.051

EDC3 (UniProt Q96F86)
Chain of UniProt Q96F86 (Q96F86 whole entry, looked up): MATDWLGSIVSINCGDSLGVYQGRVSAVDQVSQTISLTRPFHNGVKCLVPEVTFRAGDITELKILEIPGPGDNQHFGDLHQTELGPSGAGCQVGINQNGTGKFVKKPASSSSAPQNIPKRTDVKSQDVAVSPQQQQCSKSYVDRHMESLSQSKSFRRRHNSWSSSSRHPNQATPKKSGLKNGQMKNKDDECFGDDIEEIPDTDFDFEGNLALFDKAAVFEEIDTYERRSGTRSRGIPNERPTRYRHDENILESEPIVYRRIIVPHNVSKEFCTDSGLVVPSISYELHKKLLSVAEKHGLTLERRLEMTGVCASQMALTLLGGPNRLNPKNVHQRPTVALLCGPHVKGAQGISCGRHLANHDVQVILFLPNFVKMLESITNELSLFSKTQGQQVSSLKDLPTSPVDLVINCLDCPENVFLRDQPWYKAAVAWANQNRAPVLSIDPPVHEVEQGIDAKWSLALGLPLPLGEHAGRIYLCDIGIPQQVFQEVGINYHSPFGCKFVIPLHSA
inactive: nilotinib 0.045 | [1] 0.016 | dasatinib -0.022 | [2] -0.031 | [3] 0.004 | quisinostat -0.006 | tipifarnib -0.069 | [4] -0.019 | [5] -0.014 | [6] 0.017
